# Tested on: VDR:RXRa (NR concentration 270 nM, RXRa partner concentration 90 nM)
# Assay: PBM binding z-score (relative to random genomic background probes); higher = stronger binding; sequences stand for … in GC…GCGATTGACAGCGTAGAATGAAGG
# Method: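 Protein-binding microarray (Agilent 4x180K custom design, double-stranded 60-nt probes: 5' GC cap, 34-nt variable region, 24-nt constant primer region; full probe sequence given). Purified or IVT nuclear receptor:RXRα heterodimers (3:1 NR:RXRα, mostly 270:90 nM) or homodimers were incubated for 1 h in PBS with 2% milk and no ligand, then detected with Alexa488 antibodies. Fluorescence from o1-orientation probes (~5 replicates averaged) was converted to z-scores against 500 random hg19 background probes. Variable regions are seed direct-repeat (DR0–DR5) sites, all their single-nucleotide variants and half-site ablations.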
row,Sequence,PBM binding z-score
1,ATATGTAGGTTAGGATCATTCAGAAAGTAGGGAA,0.744
2,CGAACTAGGTCAATGGACAGTGAAAGGCGACGTA,0.802
3,TCGAGGAGGTTACGGGGGCATTCAGGGATGAAGA,5.08
4,CCTACTGGGCCATTCAGAGGACATTGATCATATG,-0.347
5,CAAACTAGGTCACAGAGGTCGAAGTCCGTGCGTA,6.75
6,TAGCCTAGGTCATTCAGGGGGCAGTATAGAAAGC,4.82
7,CGAACTCGGTCACCAGGACAGTGAAGAGGTTGGA,1.87
8,AATACAGGGACATCGTAGGCCAGAGTACGCACAG,-0.0914
9,CCTACTGGGCCAAAGGTCTTTGATTCCAATGCTC,-0.283
10,CGAACTAGGTCACCAGGACAGGGAAGAGGTTGGA,1.91
11,CCTCGGAGGTCAGAAGGTCAGAGCTGTCCGCTTT,4.38
12,ATATGTAGGTTAGGGTCCTTCAGAAAGTAGGGAA,0.818
13,CCGAGTAGGTTACGAGGGGGCACTCAGTGCGAAT,4.68
14,CTATGTAGGTTAAGGGGCTCATTCAGTTTGAAAG,0.993
15,CGAACTAGGTCAACGACAGTGAATCTCCGCACGC,1.27
16,ATACGTAGGTTAGGGTCATTCAGAAAGTAGGGAA,4.37
17,CGAACTATGTCACCAGGACAGTGAAGAGGTTGGA,0.173
18,CGAACTAGGTCACCAGGACAGTGATGAGGTTGGA,2.17
19,CCTTACGGGTCAAGGTTATACCACGGGTGGTACG,3.65
20,ATATGTAGGTTAGGGTCACTCAGAAAGTAGGGAA,3.98

row,Sequence,PBM binding z-score
1,CGCCCAAGGTCAGCAGGTCAGTGAAAGCGACGTG,3.83
2,CATAGTTGGTCAAGGTCACACACGCTATAGGTAC,4.32
3,TTACCAAGGTAAAAGGTCGTTGATGCACGCCTTG,2.6
4,CGAACTCGGTCAAAGGACAGTGAAAGGCGACGTA,0.208
5,CCTAGCAGGCCACGGTCACTCAAGCATTTCGCTT,-0.261
6,CCTTACGGGTCAAGGTAATAGCACGGGTGGTACG,2.65
7,AATACAGGATCACTAGGCCAGAGTAGGTACGAAT,-0.235
8,AGAATGAGGTTATACGTAGGTCAGGGAAGAAAGT,3.34
9,CCGAGTAGGTTACGGGGGGGCATTCAGTGCGAAT,5.49
10,TTACCAAGGTGAAAGGTCGGTGATGCACGCCTTG,1.38
11,AGATTGAGGTTACCAAAGATCAGGGAAACGCTTG,1.39
12,CCTACTGGGCCAAAGGCCATTGATTCCAATGCTC,-0.327
13,GGAACGGGGGCATTCGAGTTGATAGCATGGCGAT,5.52
14,CCTAGATGGTCAGGAGGTCACACACCGGATATGA,3.76
15,CCGACTGGGGCAACGGTTACCATACTCAGTACGA,-0.409
16,TAGCCTAGGTCATTGTGCCAGTATAGTACGCATC,2.33
17,CGTCCAAGGTCATGGGAGGTCAGTGAAGACAGAT,7.07
18,ATATGTAGGTCAGGGTCATTCAGAAAGTAGGGAA,5.08
19,ACTAGTTGGTAAGCTGAGGTCACACACAATTCGG,3.71
20,GATACAGGGTCAGCTAGAGGGCAGAGTATGGAAA,4.22

# Source: the supplement of paper PMC6555819
